The source of these data is PubChem BioAssay AID485284 (NMMLSC, 2010).

Entries with a potency or affinity are not part of this list.

This experiment can be described thus: loss of vesicle association with mouse CD8+ T cells – mouse 2C CD8+ T cells, flow cytometry, dose response (AID 485284).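 Note: drosophila derived vesicles carrying Ld MHC with QL9 peptide plus B7-1 and ICAM-1; vesicle binding seen as anti-B7-1 PE fluorescence on CD8 gated cells.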 The conditions noted are these: 2C mouse CD8+ T cell-exosome binding; at 45 µM (top of the series).
For `CCSc1nnc(NC(=O)c2ccc(F)c(S(=O)(=O)N3CCOCC3)c2)s1`, the binding remaining, % of control was 127%.

As to `Cc1cc(F)ccc1S(=O)(=O)N1CCCOC1CNC(=O)C(=O)NC1CCCC1` (centres undefined), the binding remaining, % of control was determined as 67.8%.

`CCOC(=O)c1c(NC(=O)CN2C(=O)NC3(CCC(C)CC3)C2=O)sc(C)c1-c1ccc(C)cc1` (centres undefined): the binding remaining, % of control came to 108%.

As to `O=C(N/N=C/c1cccc(OC(=O)c2ccccc2Cl)c1)c1cccnc1`, the binding remaining, % of control is 168%.

On to `Cc1ncc([N+](=O)[O-])n1Cc1cccc(F)c1`, for which the binding remaining, % of control amounted to 40.3%.

In the case of `O=C(Cn1cc2c(n1)CCCC2)NCc1ccccn1`, the binding remaining, % of control was 106%.

Turning to `Cc1ccccc1CS(=O)(=O)CCC(=O)N1CCN(c2ccc(N3CCOCC3)nn2)CC1`, the binding remaining, % of control amounted to 40.8%.

For `Cc1ccc(S(=O)(=O)N2CCN(S(=O)(=O)N(C)C)CC2)c(C)c1`, the binding remaining, % of control stood at 32.6%.

Regarding `CCCCN(C(=O)COC(=O)c1ccc(C=O)cc1)c1c(N)n(CCC)c(=O)[nH]c1=O`, the binding remaining, % of control stood at 50.1%.

As for `COc1ccc(NC(=O)CSCC(=O)Nc2cccc(S(=O)(=O)N3CCCCCC3)c2)cc1`, the binding remaining, % of control was 44.4%.

For `NC(=O)C1CCN(c2nc(-c3cc4ccccc4o3)cs2)CC1`, the binding remaining, % of control amounted to 44.2%.

Consider `CC1CCN(S(=O)(=O)c2csc(C(=O)Nc3ccccc3)c2)CC1`, for which the binding remaining, % of control was determined as 61.2%.

As for `CN(C)S(=O)(=O)c1cccc(-n2sc3ccccc3c2=O)c1`, the binding remaining, % of control is 73.9%.

On to `O=C(NCCC1=CCCCC1)C(=O)NCC(c1ccco1)N1CCN(c2ccccc2F)CC1` (centres undefined), for which the binding remaining, % of control was 136%.

On to `CCOC(=O)C1(CC2CCCCO2)CCN(S(=O)(=O)c2ccc(C)s2)CC1` (centres undefined), for which the binding remaining, % of control is 105%.

`O=C(Cc1ccc(S(=O)(=O)N2CCOCC2)s1)Nc1ccc(S(=O)(=O)N2CCCCC2)cc1`: the binding remaining, % of control is 72.7%.

Regarding `O=C1N=C(N2CCOCC2)S/C1=C\c1cccs1`, the binding remaining, % of control is 99.5%.

For `CCN1CCN(c2ccc(S(=O)(=O)N3CCOCC3)cc2NC(=O)/C=C/c2ccc(C)cc2)CC1`, the binding remaining, % of control was 98.1%.

As to `Cc1ccc2oc(=O)c(/C=C(\O)c3sc(C)nc3C)nc2c1`, the binding remaining, % of control came out at 119%.

Take `O=C(COC(=O)C1(c2cccc(F)c2)CCCC1)NCc1ccc2c(c1)OCO2`: the binding remaining, % of control amounted to 72.1%.

As for `Cc1ccc(C)c(-n2c3nc(=O)[nH]c(=O)c-3cc3cc([N+](=O)[O-])ccc32)c1`, the binding remaining, % of control came out at 133%.

Turning to `Cc1ccccc1C(=O)NCC(=O)N1CCN(C/C=C/c2ccccc2)CC1`, the binding remaining, % of control amounted to 42.6%.

Regarding `CC(C)(C)OC(=O)NCc1ccc(CNC(=O)c2nc[nH]c2C(=O)NCc2ccccc2)cc1`, the binding remaining, % of control was determined as 109%.

On to `O=C(c1ccc(N2C(=O)C3CC=C(Cl)CC3C2=O)cc1)N1CCCCC1` (centres undefined), for which the binding remaining, % of control is 18.5%.

As for `N#Cc1cccc(NC(=O)CN2C(=O)NC3(CCCCCC3)C2=O)c1`, the binding remaining, % of control is 176%.

As for `Cc1cccc(N(C(=O)c2snc(C(N)=O)c2N)C(C(=O)NCC2CCCO2)c2ccc(N(C)C)cc2)c1C` (centres undefined), the binding remaining, % of control worked out at 22.8%.

For `Cc1c(NS(=O)(=O)CC23CCC(CC2=O)C3(C)C)c(=O)n(-c2ccccc2)n1C` (centres undefined), the binding remaining, % of control was found to be 21%.

Regarding `CCCCN1C(=O)NC(NC(=O)C2CC2)(C(F)(F)F)C1=O` (centres undefined), the binding remaining, % of control stood at 136%.

For the compound `CN(CC(=O)Nc1cc(S(=O)(=O)N2CCCC2)ccc1Cl)Cc1ccc2c(c1)OCO2`, the binding remaining, % of control stood at 63%.

Take `COc1ccc([C@H]2CC(=O)C=C(c3c(C)cc(C)cc3C)C2)cc1`: the binding remaining, % of control amounted to 56.3%.

As for `CCCCN(C(=O)CCCc1nc2ccccc2s1)c1c(N)n(CC(C)C)c(=O)[nH]c1=O`, the binding remaining, % of control amounted to 187%.

With `CC(C)(C)NC(=O)COc1ccc(CNCc2cccnc2)cc1`, the binding remaining, % of control came to 90.5%.

Turning to `Cc1ccc(S(=O)(=O)N2CCN(CCOc3c(Cl)cccc3Cl)CC2)cc1C`, the binding remaining, % of control is 100%.

For `Cc1c(Cl)cccc1NC(=O)c1cc(C2CC2)on1`, the binding remaining, % of control amounted to 86%.
